From PubChem
Sampled rows, rich in hits. Any-hit rate of the full collection: about 2.6%.
CF NFkB block: inhibitors of PAF-induced NF-kB signaling, primary screen, cell-based, GFP fluorescence, uHTS | 0.86% of 360,000 active | KKLEB NF-kB-GFP reporter, GFP fluorescence overnight | inhibition, % at 5 µM | AID 588850, 2011;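 active = at least 50% inhibition at 5 µM, scaled per plate between neutral and stimulator controls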;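 note: PAF is a Pseudomonas aeruginosa culture filtrate used as stimulus; plate controls were PAF-stimulated DMSO wells for no effect and unstimulated DMSO wells for full effect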
TROY NFkB inh: inhibitors of TROY-driven NF-kB signaling, primary screen, Q293 LMP1-TROYcd cells, NF-kB luciferase, uHTS; Q293 LMP1-TROYcd NF-kB luciferase reporter, 4 h; inhibition, % at 10 µM; 0.98% of 360,000 active;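 active = compounds whose plate-normalised and pattern-corrected inhibition of the luciferase reporter signal at the single screening dose is 50% or more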
EWS-Fli inh: EWS/Fli-driven NR0B1 reporter inhibitors, primary screen, A673 cells, NR0B1 luciferase, luminescence, MLPCN library | viability-normalised | inhibition, % at 12.6 µM | 0.67% of 350,000 active;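 active = mean inhibition of at least 50% after viability correction, with every replicate also passing that limit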;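 note: firefly luciferase signal divided by Alamar Blue viability fluorescence both relative to DMSO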
TWEAK Fn14 block: inhibitors of TWEAK-Fn14 signaling, primary screen, luciferase reporter cells, uHTS. TWEAK-stimulated Fn14 reporter cells, luciferase luminescence, 8 h. inhibition, % at 10 µM. 2% of 360,000 active; in the data active = inhibition above about 50%
LGR2 inh: inhibitors of bursicon-induced LGR2 CRE-luciferase signal, primary screen, cell-based, HEK293, CRE-luciferase reporter, bursicon stimulation. bursicon-stimulated, 4 h. inhibition, % at 9.99 µM. 0.35% of 380,000 active. AID 720647, 2013;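 active = drop in luminescence signal, shown as inhibition above about 50% in the replicate tests, limit read from the data, passing the limit was not always enough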;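 note: agonist challenge used bursicon conditioned medium at about half maximal strength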
KKLEB tox: cytotoxicity in KKLEB CF airway cells, primary screen, cytotoxicity control for CF NF-kB inhibitor project, cell-based, uHTS, fluorescence assay plates; AID 602141, 2011; activity change (cytotoxicity), % at 5 µM; 0.36% of 360,000 active; KKLEB CF airway cells viability, ATPlite luminescence, overnight; active compounds read low; cells stimulated with P. aeruginosa culture filtrate;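 active = corrected activity change at or below -50% at 5 µM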
The depositor's hits bear a star.

How did O=C1/C(=C/c2ccccc2)C[C@@]2(O)[C@H]3Cc4ccc(O)c5c4[C@@]2(CCN3CC2CC2)C1O5 (stereo partly drawn) do in these assays?
CF NFkB block: 76*; TROY NFkB inh: 64*; TWEAK Fn14 block: 91*; KKLEB tox: 0

Results for O=C(Cc1ccccc1)N1CCCCN2[C@@H](CO)[C@@H](c3ccc(C#Cc4ccccc4)cc3)[C@@H]2C1 ?
LGR2 inh: 8

Results for CC(=O)O[C@@H]1/C=C/[C@](C)(O)C[C@@H](C)C/C=C/[C@H]2[C@@H]3O[C@]3(C)[C@@H](C)[C@H]3[C@H](Cc4ccccc4)NC(=O)[C@@]312 ?
CF NFkB block: 55*; TROY NFkB inh: -37; TWEAK Fn14 block: -52; KKLEB tox: -53*

What do the screens show for `CCCN1[C@@H]2Cn3c(ccc(-c4ccc(F)cc4)c3=O)[C@H]1[C@@H](C(=O)OC)[C@@H]2CO`?
EWS-Fli inh: -3; LGR2 inh: -10

How did CC(C)(O)/C=C/C(=O)[C@](C)(O)C1[C@H](O)C[C@@]2(C)C3CC=C4C(C[C@H](O)[C@@H](O)C4(C)C)[C@]3(C)C(=O)C[C@]12C (stereo partly drawn) do in these assays?
CF NFkB block: 71*; TROY NFkB inh: 56*; TWEAK Fn14 block: -7; KKLEB tox: -75*

How did COC(=O)[C@@H]1[C@@H](CO)[C@@H]2Cn3c(ccc(-c4ccccc4F)c3=O)[C@H]1N2Cc1cccnc1 do in these assays?
EWS-Fli inh: 0; LGR2 inh: 22

What do the screens show for `CC1=CC(=C2C(=O)NC(=O)NC2=O)C=C(C(F)(F)F)N1Cc1ccccc1`?
CF NFkB block: 24; TROY NFkB inh: -2; EWS-Fli inh: 4; TWEAK Fn14 block: -13; LGR2 inh: 9; KKLEB tox: -7

How did CCCNC(=O)N1[C@@H]2Cn3c(ccc(-c4ccccc4OC)c3=O)[C@H]1[C@@H](C(=O)O)[C@@H]2CO do in these assays?
EWS-Fli inh: -1; LGR2 inh: 10

Results for O=C(Cc1cccnc1)N1CCCCN2[C@H](C1)[C@H](c1ccc(C#CC3CC3)cc1)[C@@H]2CO ?
EWS-Fli inh: -10

What do the screens show for `O=C(Cc1ccncc1)N1CCCCN2[C@H](CO)[C@H](c3ccc(C#Cc4ccccc4F)cc3)[C@@H]2C1`?
EWS-Fli inh: -4; LGR2 inh: 9

Results for O=c1[nH]c(=O)n(-c2cccc3ccccc23)c(O)c1C=NCCCn1ccnc1 ?
CF NFkB block: -1; TROY NFkB inh: 16; TWEAK Fn14 block: 62*; KKLEB tox: -3

How did CC(C)(C)n1cc(C(=O)c2ccccc2OCCCF)cn1 do in these assays?
CF NFkB block: -6; TROY NFkB inh: 0; EWS-Fli inh: 0; TWEAK Fn14 block: 10; LGR2 inh: -9; KKLEB tox: -4

How did COC(=O)[C@H]1[C@H](CO)[C@H]2Cn3c(ccc(-c4cncnc4)c3=O)[C@@H]1N2S(=O)(=O)c1ccccc1C do in these assays?
EWS-Fli inh: 5; LGR2 inh: -14

How did COc1ccc2c(c1)/C(=C/c1cnc[nH]1)C(=O)N2 do in these assays?
CF NFkB block: 54*; TROY NFkB inh: 21; EWS-Fli inh: -28; TWEAK Fn14 block: 11; LGR2 inh: 95*; KKLEB tox: -21

How did Ic1ccccc1CN[C@@H]1C2CCN(CC2)[C@@H]1C(c1ccccc1)c1ccccc1 do in these assays?
CF NFkB block: 42; TROY NFkB inh: -9; EWS-Fli inh: 20; TWEAK Fn14 block: -27; LGR2 inh: 70*; KKLEB tox: -8

What do the screens show for `O=[N+]([O-])c1ccc(N2CCOCC2)c2cccnc12`?
CF NFkB block: 7; TROY NFkB inh: 6; EWS-Fli inh: 5; TWEAK Fn14 block: 7; LGR2 inh: -34; KKLEB tox: -5

How did N#Cc1cccc(-c2ccc([C@H]3[C@@H](CO)N4CCCCN(C(=O)Cc5ccccc5)C[C@H]34)cc2)c1 do in these assays?
EWS-Fli inh: 8; LGR2 inh: 10
